PubChem BioAssay (EPA / NIEHS)
Records with an inconclusive call do not appear. The source made the active and inactive calls. Rule for the calls: active = hit-call score of the fitted dose curve at least 0.9, where 1 is the maximum; inconclusive = response in the unintended direction; inactive = score below 0.9.

Biological target: chimpanzee Androgen Receptor (AR), AR (gene 747460) (UniProt O97775)
Test: NVS_NR_cAR: NovaScreen (NVS) Nuclear Receptor Binding Assay for chimpanzee Androgen Receptor (AR) (AID 2283346);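 note: a loss of bound radioligand signal versus DMSO counts as binding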
Description: NVS_NR_cAR is a biochemical, single-readout assay that uses extracted gene-proteins from Sf9/Sf21 in a cell-free assay. Measurements were taken 72 hours after chemical dosing in a 96-well plate.NVS_NR_cAR is one of one assay component(s) measured or calculated from the NVS_NR_cAR assay. It is designed to make measurements of radioligand binding, a form of binding reporter, as detected with scintillation counting signals by Lysate-based radiodetection technology.Data from the assay component NVS_NR_cAR was analyzed into 1 assay endpoint. This assay endpoint, NVS_NR_cAR, was analyzed in the positive analysis fitting direction relative to DMSO as the negative control and baseline of activity. Using a type of binding reporter, loss-of-signal activity can be used to understand changes in the binding as they relate to the gene AR. Furthermore, this assay endpoint can be referred to as a primary readout, because the performed assay has only produced 1 assay endpoint. To generalize the intended target to other relatable targets, this assay endpoint is annotated to the nuclear receptor intended target family, where the subfamily is steroidal.
Binding assays used specific radioligands (tritiated, iodinated) with non-radioactive competitive displacement ligands in agonist or antagonist protocols (as indicated) and various reference compounds and inhibitors to titrate specific binding to receptors and transporters. Most enzyme assays (CYPs, kinases, phosphatases, proteases, HDACs) used recombinant protein and specific substrates (fluorescence mostly, some colorimetric and radioactive) and inhibitors, followed by a biochemical separation of substrate and product. All assays for the biochemical HTS were initially run in duplicate at a single concentration (10 uM for CYP450 assays and 25 uM for all others). […] Each assay was run with positive and negative controls, and concurrent controls on every plate. The follow-up (secondary) screen tested active chemical-pairs in concentration series, as well as a few additional assays not tested in the primary screen, some selected negative inactives, and several cases re-run in the concentration series for confirmatory purposes.

chimpanzee Androgen Receptor (AR), AR (gene 747460), sequence (O97775 whole entry, looked up): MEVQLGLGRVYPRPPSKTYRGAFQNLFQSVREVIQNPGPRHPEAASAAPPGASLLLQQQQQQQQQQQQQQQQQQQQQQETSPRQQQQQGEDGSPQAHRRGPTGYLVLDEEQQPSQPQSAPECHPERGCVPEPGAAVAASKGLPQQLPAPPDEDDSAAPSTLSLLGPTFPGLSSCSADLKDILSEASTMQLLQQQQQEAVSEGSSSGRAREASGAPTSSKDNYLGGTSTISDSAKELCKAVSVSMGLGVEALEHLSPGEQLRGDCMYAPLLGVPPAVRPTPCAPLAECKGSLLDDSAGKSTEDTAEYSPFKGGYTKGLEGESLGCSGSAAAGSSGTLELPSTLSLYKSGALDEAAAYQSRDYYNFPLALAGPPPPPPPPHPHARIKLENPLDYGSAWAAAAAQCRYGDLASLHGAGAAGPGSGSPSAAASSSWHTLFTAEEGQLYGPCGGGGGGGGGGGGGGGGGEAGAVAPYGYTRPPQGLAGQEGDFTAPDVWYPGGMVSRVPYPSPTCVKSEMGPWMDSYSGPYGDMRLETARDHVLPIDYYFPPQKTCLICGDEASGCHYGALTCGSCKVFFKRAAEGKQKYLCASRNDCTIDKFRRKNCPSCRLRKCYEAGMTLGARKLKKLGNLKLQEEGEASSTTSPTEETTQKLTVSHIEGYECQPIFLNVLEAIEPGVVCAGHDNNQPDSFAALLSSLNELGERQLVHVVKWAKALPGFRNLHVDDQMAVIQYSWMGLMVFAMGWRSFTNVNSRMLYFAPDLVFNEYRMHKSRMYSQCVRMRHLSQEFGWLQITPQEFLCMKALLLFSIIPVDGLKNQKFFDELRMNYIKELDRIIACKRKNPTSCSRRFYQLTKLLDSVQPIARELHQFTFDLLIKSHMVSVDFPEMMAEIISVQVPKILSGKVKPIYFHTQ

| Compound | AC50 | outcome |
| --- | --- | --- |
| COc1ccc(N=Nc2cc(C)c(N=Nc3ccc(S(=O)(=O)O)cc3)cc2OC)cc1 | 25 µM (active) |  |
| CCOc1ccc(N=Nc2ccc(C=Cc3ccc(N=Nc4ccc(OCC)cc4)cc3S(=O)(=O)O)c(S(=O)(=O)O)c2)cc1 | 17.7 µM (active) |  |
| Nc1ccccc1[N+](=O)[O-] |  | inactive |
| O=CCc1ccccc1 |  | inactive |
| Oc1ccc2cc(SSc3ccc4cc(O)ccc4c3)ccc2c1 | 31.9 µM (active) |  |
| OCc1cccc(Oc2ccccc2)c1 | 25 µM (active) |  |
| COc1ccc(OC)c(N=Nc2c(O)ccc3ccccc23)c1 | 2.85 µM (active) |  |
| Oc1c(Cl)cc(Cl)c(Cl)c1Cc1c(O)c(Cl)cc(Cl)c1Cl | 5 µM (active) |  |
| CCOC(=O)c1ccc(N)cc1 |  | inactive |
| CCCCCCCCC=CCCCCCCCC1=NCCN1CCO | 35.8 µM (active) |  |
| Cc1ccc(S(=O)(=O)Oc2ccc(N=Nc3ccc(-c4ccc(N=Nc5c(O)ccc6cc(S(=O)(=O)O)cc(S(=O)(=O)O)c56)c(C)c4)cc3C)cc2)cc1 | 5.44 µM (active) |  |
| CN1CCOCC1 |  | inactive |
| C=C(C)[C@H]1CC=C(C)C(=O)C1 |  | inactive |
| Nc1ccc(N)c2c1C(=O)c1ccccc1C2=O |  | inactive |
| C=C1CC[C@H](O)C/C1=C/C=C1\CCC[C@]2(C)[C@@H]([C@H](C)/C=C/[C@H](C)C(C)C)CC[C@@H]12 | 28.4 µM (active) |  |
| CCc1cc(C(C)(C)C)c(O)c(C(C)(C)C)c1 |  | inactive |
| O=C1OC[C@H](Cc2cccc(O)c2)[C@H]1Cc1cccc(O)c1 | 4.16 µM (active) |  |
| O=C(Nc1ccc2c(O)c(N=Nc3ccc(N=Nc4ccc(S(=O)(=O)O)cc4)cc3)c(S(=O)(=O)O)cc2c1)c1ccccc1 | 40.6 µM (active) |  |
| BrCc1cccc(Oc2ccccc2)c1 | 25 µM (active) |  |
| Cc1cc(=O)oc2cc(N(C)C)ccc12 | 6.8 µM (active) |  |
